Measured values from PubChem BioAssay (EPA / NIEHS).
Results filed as inconclusive are left out. Calls of active or inactive are those of the source. How the source made its calls, unless noted: active means hit-call score of the fitted dose curve at least 0.9, where 1 is the maximum; inconclusive means response in the unintended direction; inactive means score below 0.9.

Assays:
[1] = target: Androgen receptor (Homo sapiens) (UniProt P10275); test: ATG_AR_TRANS: Attagene TRANS-FACTORIAL HepG2 Assay for human Androgen Receptor (AR) (AID 2282973); conditions: HepG2 Attagene TRANS-FACTORIAL AR reporter transcription
Chain of Androgen receptor (Homo sapiens) (P10275 whole entry, looked up, the tested form may be a part): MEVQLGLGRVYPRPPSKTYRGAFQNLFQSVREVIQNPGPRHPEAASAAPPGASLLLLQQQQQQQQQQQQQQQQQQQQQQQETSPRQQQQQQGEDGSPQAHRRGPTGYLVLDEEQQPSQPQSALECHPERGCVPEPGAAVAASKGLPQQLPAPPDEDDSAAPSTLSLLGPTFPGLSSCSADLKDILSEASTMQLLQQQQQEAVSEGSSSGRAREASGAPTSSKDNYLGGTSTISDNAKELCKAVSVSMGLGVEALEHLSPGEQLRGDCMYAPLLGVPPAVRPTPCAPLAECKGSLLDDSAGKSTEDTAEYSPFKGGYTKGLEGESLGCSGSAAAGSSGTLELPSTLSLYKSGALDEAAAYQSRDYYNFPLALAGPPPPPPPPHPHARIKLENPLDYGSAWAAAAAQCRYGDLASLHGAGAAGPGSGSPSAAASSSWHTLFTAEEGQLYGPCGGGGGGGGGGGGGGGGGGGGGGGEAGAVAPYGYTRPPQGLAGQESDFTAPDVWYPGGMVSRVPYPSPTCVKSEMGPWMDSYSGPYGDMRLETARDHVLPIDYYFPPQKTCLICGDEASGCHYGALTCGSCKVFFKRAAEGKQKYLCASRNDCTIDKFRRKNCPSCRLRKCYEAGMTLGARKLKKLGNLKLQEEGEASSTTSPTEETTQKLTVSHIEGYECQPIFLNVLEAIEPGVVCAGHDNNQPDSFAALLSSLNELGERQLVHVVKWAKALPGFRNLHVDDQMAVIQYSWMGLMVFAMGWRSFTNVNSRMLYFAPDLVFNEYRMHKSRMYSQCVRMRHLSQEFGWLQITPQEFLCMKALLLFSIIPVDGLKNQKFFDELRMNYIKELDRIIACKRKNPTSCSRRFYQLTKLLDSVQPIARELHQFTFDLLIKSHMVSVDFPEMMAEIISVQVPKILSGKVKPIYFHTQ
Method in brief: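 HepG2 cells transiently transfected with multiplexed GAL4-UAS reporter units and chimeric NR-Gal4 fusion; 24 h compound exposure. Reporter mRNA measured by RT-PCR, 6-FAM labelling, HpaI digestion and capillary electrophoresis; gain-of-signal fitted relative to DMSO baseline.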

[2] = Tanguay_ZF_120hpf_MUSC: Oregon State University Tanguay Lab 120 Hour Post-fertilization zebrafish Assay for Muscle Malformation (AID 2284401; active means hit-call score of the fitted dose curve at least 0.9, where 1 is the maximum; inactive means score below 0.9)
Method in brief: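 Dechorionated Tropical 5D wild-type zebrafish embryos exposed statically from 6 to 120 hpf at 28C, one per well, in 0.64% DMSO. Muscle malformation scored present/absent by brightfield microscopy at 120 hpf, fitted against DMSO.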

[3] = target: Norway rat Vesicular Monoamine Transporter (VMAT2), neurotransmitter transporter, Slc18a2 (gene 25549) (UniProt Q01827); test: NVS_TR_rVMAT2: NovaScreen (NVS) Transporter Assay for Norway rat Vesicular Monoamine Transporter (VMAT2), neurotransmitter transporter (AID 2283376);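 further: actives lower the bound radioligand signal below the DMSO level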
Chain of Norway rat Vesicular Monoamine Transporter (VMAT2), neurotransmitter transporter, Slc18a2 (gene 25549) (Q01827 whole entry, looked up): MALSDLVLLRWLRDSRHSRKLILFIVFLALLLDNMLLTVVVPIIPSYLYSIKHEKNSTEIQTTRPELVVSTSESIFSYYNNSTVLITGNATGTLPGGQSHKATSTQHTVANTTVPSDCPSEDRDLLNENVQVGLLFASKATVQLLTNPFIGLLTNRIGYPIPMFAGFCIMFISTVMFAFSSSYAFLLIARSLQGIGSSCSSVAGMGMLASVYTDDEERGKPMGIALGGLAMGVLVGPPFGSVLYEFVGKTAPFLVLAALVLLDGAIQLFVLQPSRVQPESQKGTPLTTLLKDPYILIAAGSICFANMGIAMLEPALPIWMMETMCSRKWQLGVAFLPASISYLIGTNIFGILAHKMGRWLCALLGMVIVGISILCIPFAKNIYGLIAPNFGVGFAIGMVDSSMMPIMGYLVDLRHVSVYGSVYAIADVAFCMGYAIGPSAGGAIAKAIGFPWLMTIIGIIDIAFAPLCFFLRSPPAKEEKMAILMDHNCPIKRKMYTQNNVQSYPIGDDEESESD
Method in brief: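 Tissue: rat forebrain extract. Format: competitive radioligand binding, cell-free. Timepoint: 1 h. Readout: filter radiodetection/scintillation. Screen: 25 uM in duplicate, then concentration series for actives. Baseline: DMSO.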

[4] = target: rat Corticotropin Releasing Factor Receptor (CRF), Crhr1 (gene 58959) (UniProt P35353); test: NVS_GPCR_rCRF: NovaScreen (NVS) G Protein-Coupled Receptor Assay for rat Corticotropin Releasing Factor Receptor (CRF) (AID 2283300)
Chain of rat Corticotropin Releasing Factor Receptor (CRF), Crhr1 (gene 58959) (P35353 whole entry, looked up): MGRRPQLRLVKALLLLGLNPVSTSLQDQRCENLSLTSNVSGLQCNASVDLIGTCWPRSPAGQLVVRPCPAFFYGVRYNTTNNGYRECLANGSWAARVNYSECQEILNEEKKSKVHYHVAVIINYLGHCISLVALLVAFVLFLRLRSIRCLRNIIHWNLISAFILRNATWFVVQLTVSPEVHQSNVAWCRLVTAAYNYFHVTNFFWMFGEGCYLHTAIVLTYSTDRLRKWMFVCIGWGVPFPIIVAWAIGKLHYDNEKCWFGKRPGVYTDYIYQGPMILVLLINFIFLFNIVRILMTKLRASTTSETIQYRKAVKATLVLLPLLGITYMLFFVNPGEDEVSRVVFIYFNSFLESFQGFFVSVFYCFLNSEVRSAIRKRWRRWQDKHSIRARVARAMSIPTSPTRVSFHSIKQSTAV
Method in brief: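 Rat cortical membranes used as receptor source in a radioligand competitive displacement binding assay; scintillation read 2 h after dosing. Primary screen run in duplicate at 25 uM; loss of signal versus DMSO baseline indicates binding.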

[5] = target: Voltage-dependent N-type calcium channel subunit alpha-1B (Rattus norvegicus) (UniProt Q02294); test: NVS_IC_rCaChN: NovaScreen (NVS) Ion Channel Assay for rat Calcium Channel, Type N (CaChN) (AID 2283317)
[6] = target: bovine Gamma-Aminobutyric Acid Type A Receptor BDZ, alpha 1 site (GABARa1), GABRA1 (gene 780973) (UniProt P08219); test: NVS_LGIC_bGABARa1: NovaScreen (NVS) Ligand-Gated Ion Channel Assay for bovine Gamma-Aminobutyric Acid Type A Receptor BDZ, alpha 1 site (GABARa1) (AID 2283321)
Chain of bovine Gamma-Aminobutyric Acid Type A Receptor BDZ, alpha 1 site (GABARa1), GABRA1 (gene 780973) (P08219 whole entry, looked up): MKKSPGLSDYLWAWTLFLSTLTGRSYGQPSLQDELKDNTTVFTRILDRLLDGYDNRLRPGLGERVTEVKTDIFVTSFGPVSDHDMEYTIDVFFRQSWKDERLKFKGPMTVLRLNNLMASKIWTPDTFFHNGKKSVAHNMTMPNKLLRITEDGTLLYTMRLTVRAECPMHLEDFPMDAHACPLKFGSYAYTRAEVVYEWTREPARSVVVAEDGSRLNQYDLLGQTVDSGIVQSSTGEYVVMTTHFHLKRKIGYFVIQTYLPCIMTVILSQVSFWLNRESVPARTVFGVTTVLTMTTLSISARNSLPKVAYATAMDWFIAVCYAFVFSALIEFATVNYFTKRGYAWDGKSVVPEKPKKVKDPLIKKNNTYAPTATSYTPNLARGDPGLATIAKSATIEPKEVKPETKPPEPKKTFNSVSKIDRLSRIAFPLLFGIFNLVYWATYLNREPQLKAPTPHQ
Method in brief: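 Radioligand competition binding on bovine cortical membranes, 0.75 h, filter-based scintillation counting. Primary single concentration 25 uM in duplicate; actives rerun in concentration-response to 50 uM max. Loss of signal fitted versus DMSO.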

[7] = read-out: xenobiotic metabolism (CYP2C9), CYP2C9 (gene 1559); test: CLD_CYP2C9_6hr: CellzDirect (CLD) Gene Expression Assay for xenobiotic metabolism (CYP2C9) at 6 hours (AID 2283664)
Method in brief: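 Primary human hepatocytes dosed daily with test chemicals at multiple concentrations; harvested at 6 h. CYP2C9 mRNA induction measured by qNPA chemiluminescence. Gain of signal fitted against 0.2% DMSO vehicle; cytotoxicity annotated from phase-contrast morphology.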

[8] = test system: rat Monoamine Oxidase, MAO-A, Central (MAOAC), gene 29253; test: NVS_ENZ_rMAOAC: NovaScreen (NVS) Enzymatic Assay for rat Monoamine Oxidase, MAO-A, Central (MAOAC) (AID 2283243);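 further: potency refers to inhibition seen as signal drop below DMSO baseline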
Method in brief: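 Inhibition of rat brain-derived MAO-A was read by scintillation counting after 1.5 h exposure. Compounds screened first at 25 uM in duplicate, then in dose series if active.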

[9] = target: human Neonicotinoid receptor (NNR), CHRNA2 (gene 1135) (UniProt Q15822); test: NVS_LGIC_hNNR_NBungSens: NovaScreen (NVS) Ligand-Gated Ion Channel Assay for human Neonicotinoid receptor (NNR) (AID 2283313)
Chain of human Neonicotinoid receptor (NNR), CHRNA2 (gene 1135) (Q15822 whole entry, looked up): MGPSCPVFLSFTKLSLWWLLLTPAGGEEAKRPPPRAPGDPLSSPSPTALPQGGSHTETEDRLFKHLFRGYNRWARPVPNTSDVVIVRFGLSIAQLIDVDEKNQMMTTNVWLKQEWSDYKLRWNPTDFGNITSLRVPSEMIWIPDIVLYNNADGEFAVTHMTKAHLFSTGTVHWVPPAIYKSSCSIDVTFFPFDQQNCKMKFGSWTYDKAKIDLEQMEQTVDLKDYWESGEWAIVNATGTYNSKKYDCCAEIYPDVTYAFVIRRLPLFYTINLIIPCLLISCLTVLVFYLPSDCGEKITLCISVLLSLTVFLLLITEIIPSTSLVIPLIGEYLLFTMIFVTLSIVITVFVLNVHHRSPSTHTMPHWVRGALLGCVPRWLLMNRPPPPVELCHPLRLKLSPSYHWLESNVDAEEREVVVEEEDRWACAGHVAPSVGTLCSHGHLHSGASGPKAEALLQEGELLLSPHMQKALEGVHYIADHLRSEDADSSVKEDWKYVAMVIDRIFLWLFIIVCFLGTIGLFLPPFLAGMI
Method in brief: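 Radioligand displacement on human neuroblastoma membranes, 2 h, filter-based scintillation counting. Primary screen in duplicate at 25 uM; chemicals passing threshold (e.g. 30% inhibition) run singleton concentration-response to 50 uM; loss of binding fitted versus DMSO.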

[10] = target: rat Oxytocin Receptor (OXT), Oxtr (gene 25342) (UniProt P70536); test: NVS_GPCR_rOXT: NovaScreen (NVS) G Protein-Coupled Receptor Assay for rat Oxytocin Receptor (OXT) (AID 2283330)
Chain of rat Oxytocin Receptor (OXT), Oxtr (gene 25342) (P70536 whole entry, looked up): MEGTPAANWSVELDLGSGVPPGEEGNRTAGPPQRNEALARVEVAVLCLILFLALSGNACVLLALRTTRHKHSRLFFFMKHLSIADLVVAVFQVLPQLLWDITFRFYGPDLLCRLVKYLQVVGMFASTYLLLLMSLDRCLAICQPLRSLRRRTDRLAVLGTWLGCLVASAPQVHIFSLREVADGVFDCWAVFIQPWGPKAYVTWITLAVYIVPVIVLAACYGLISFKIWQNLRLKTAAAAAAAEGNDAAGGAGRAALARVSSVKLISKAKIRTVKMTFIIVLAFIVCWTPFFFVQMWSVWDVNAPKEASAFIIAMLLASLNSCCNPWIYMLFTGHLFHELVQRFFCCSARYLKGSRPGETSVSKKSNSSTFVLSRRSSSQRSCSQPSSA
Method in brief: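 Radioligand displacement on rat uterine membranes, 1 h incubation, filter-based scintillation counting. Chemicals were screened in duplicate at 25 uM, and those passing threshold were retested in concentration-response up to 50 uM. Loss of binding was fitted versus DMSO.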

[11] = target: Bile acid receptor (Homo sapiens) (UniProt Q96RI1); test: NVS_NR_hFXR_Agonist: NovaScreen (NVS) Nuclear Receptor Binding Assay for human Farnesoid X Receptor Agonism (FXR) (AID 2283347)
Chain of Bile acid receptor (Homo sapiens) (Q96RI1 whole entry, looked up): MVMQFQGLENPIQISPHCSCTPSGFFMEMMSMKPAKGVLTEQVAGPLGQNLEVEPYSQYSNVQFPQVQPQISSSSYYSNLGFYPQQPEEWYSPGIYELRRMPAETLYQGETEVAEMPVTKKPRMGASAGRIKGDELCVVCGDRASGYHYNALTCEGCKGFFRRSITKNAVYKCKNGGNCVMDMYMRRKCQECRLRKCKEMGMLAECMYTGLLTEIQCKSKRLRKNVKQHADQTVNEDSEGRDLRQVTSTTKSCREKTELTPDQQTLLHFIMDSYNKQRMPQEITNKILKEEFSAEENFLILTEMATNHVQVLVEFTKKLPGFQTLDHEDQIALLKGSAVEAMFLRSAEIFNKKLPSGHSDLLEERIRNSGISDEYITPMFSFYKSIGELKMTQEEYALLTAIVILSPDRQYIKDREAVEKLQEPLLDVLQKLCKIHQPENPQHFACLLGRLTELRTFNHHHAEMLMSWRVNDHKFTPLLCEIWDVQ
Method in brief: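 Cell-free TR-FRET binding assay with extracted human FXR protein, agonist format, read 1 h after dosing. Primary screen at 25 uM single concentration in duplicate, actives retested in concentration series; gain of signal versus DMSO.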

[12] = CCTE_Harrill_HTTr_Apoptosis_PRF_DMEM_12hr: (Pilot) CCTE's 12-hour Apoptosis Assessment for the High-Throughput Transcriptomics (HTTr) Platform, in MCF-7 cells cultured in phenol red-free DMEM + 10% charcoal-stripped fetal bovine serum, Harrill Lab (AID 2283985; active means hit-call score of the fitted dose curve at least 0.9, where 1 is the maximum; inactive means score below 0.9)
Method in brief: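 MCF-7 cells in phenol red-free DMEM with 10% charcoal-stripped FBS, eight-point dilution series, 12 h exposure. Caspase-3/7 activation imaged by high content imaging with CellEvent Green reagent; bidirectional fit vs DMSO.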

O=C(CC(=O)C(F)(F)C(F)(F)F)C(F)(F)F
outcome [1]: inactive | outcome [2]: inactive

O=S(=O)(O)CCC(F)(F)C(F)(F)C(F)(F)C(F)(F)C(F)(F)C(F)(F)F
outcome [1]: inactive | outcome [2]: inactive

O=C1CCC(=O)N1
outcome [1]: inactive | outcome [3]: inactive

OCCC(F)(F)C(F)(F)C(F)(F)C(F)(F)C(F)(F)C(F)(F)C(F)(F)C(F)(F)F
outcome [1]: inactive | outcome [4]: inactive | outcome [2]: inactive

O=C(O)C(F)(F)C(F)(F)C(F)F
outcome [1]: inactive | outcome [2]: inactive

O=C(O)C(F)(F)C(F)(F)C(F)(F)OC(F)(F)F
outcome [1]: inactive | outcome [2]: inactive

c1ccc2c(c1)ccc1ccccc12
outcome [1]: inactive | outcome [3]: inactive

COC(=O)CSc1cc(N=c2sc(=O)n3n2CCCC3)c(F)cc1Cl
outcome [1]: inactive | outcome [5]: inactive | outcome [6]: inactive | outcome [7]: inactive

O=C(O)CCC(F)(F)C(F)(F)C(F)(F)C(F)(F)C(F)(F)C(F)(F)C(F)(F)F
outcome [1]: inactive | outcome [2]: inactive

C=CC(F)(F)C(F)(F)C(F)(F)C(F)(F)C(F)(F)C(F)(F)C(F)(F)C(F)(F)F
outcome [1]: inactive | outcome [2]: inactive

OCCC(F)(F)C(F)(F)C(F)(F)C(F)(F)F
outcome [1]: inactive | outcome [2]: inactive

O=C(O)C=C(C(F)(F)F)C(F)(F)F
outcome [1]: inactive | outcome [2]: inactive

O=C1c2ccc(O)c(O)c2C(=O)c2c(O)ccc(O)c21
outcome [1]: inactive | outcome [8]: inactive

OCCCC(F)(F)C(F)(F)C(F)(F)C(F)(F)C(F)(F)C(F)(F)C(F)(F)C(F)(F)F
outcome [1]: inactive | outcome [2]: inactive

COC(F)(C(F)F)C(F)(F)F (configuration not stated)
outcome [1]: inactive | outcome [2]: inactive

CCOC(=O)CC(C)O (configuration not stated)
outcome [1]: inactive | outcome [8]: inactive

CCOc1ccc(NC(C)=O)cc1
outcome [1]: inactive | AC50 [8]: 21 µM (active)

CC(=N[Si](C)(C)C)O[Si](C)(C)C
outcome [1]: inactive | outcome [3]: inactive

C[Si](C)(C)C(F)(F)C(F)(F)C(F)(F)F
outcome [1]: inactive | outcome [2]: inactive

CC(=O)S[C@@H]1CC2=CC(=O)CC[C@]2(C)[C@H]2CC[C@@]3(C)[C@@H](CC[C@@]34CCC(=O)O4)[C@H]12
outcome [1]: inactive | outcome [3]: inactive

O=C(O)CCC(F)(F)C(F)(F)C(F)(F)C(F)(F)C(F)(F)F
outcome [1]: inactive | outcome [2]: inactive

Cc1cc(F)ccc1-c1cc(N2CC[C@@H](O)[C@H]2CO)ncc1N(C)C(=O)C(C)(C)c1cc(C(F)(F)F)cc(C(F)(F)F)c1
outcome [1]: inactive | AC50 [3]: 11.7 µM (active)

NCCOCCOCCN
outcome [1]: inactive | outcome [9]: inactive | outcome [10]: inactive

CN1CCN(C)CC1
outcome [1]: inactive | outcome [3]: inactive

O=C(CCCCCCCCc1cccnc1)N1CCC(C=C(c2ccccc2)c2ccccc2)CC1
outcome [1]: inactive | outcome [5]: inactive

Cc1cnccn1
outcome [1]: inactive | outcome [3]: inactive

CC(C)OC(=O)C(C)(C)Oc1ccc(C(=O)c2ccc(Cl)cc2)cc1
outcome [1]: inactive | AC50 [11]: 25 µM (active) | outcome [12]: inactive

CC1=C(C)S(=O)(=O)CCS1(=O)=O
outcome [1]: inactive | outcome [3]: inactive

CCCCCc1ccc(O)cc1
outcome [1]: inactive | AC50 [8]: 17.3 µM (active)

CCC(=C(c1ccc(O)cc1)c1ccc(OCCN(C)C)cc1)c1ccccc1
outcome [1]: inactive | outcome [5]: inactive | AC50 [3]: 0.626 µM (active) | AC50 [12]: 80.6 µM (active)
